# Screens as filed in PubChem.
# Mdm2-MdmX inh: inhibitors of human Mdm2/MdmX interaction. O15151+Q00987. actives 3% (n = 330,000). inhibition, % at 8 µM. SaOS-2 split-luciferase Mdm2/MdmX complementation, luminescence;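 active = inhibition of at least 50% at 8 µM in the primary screen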
# Target sequence (O15151 whole entry, looked up): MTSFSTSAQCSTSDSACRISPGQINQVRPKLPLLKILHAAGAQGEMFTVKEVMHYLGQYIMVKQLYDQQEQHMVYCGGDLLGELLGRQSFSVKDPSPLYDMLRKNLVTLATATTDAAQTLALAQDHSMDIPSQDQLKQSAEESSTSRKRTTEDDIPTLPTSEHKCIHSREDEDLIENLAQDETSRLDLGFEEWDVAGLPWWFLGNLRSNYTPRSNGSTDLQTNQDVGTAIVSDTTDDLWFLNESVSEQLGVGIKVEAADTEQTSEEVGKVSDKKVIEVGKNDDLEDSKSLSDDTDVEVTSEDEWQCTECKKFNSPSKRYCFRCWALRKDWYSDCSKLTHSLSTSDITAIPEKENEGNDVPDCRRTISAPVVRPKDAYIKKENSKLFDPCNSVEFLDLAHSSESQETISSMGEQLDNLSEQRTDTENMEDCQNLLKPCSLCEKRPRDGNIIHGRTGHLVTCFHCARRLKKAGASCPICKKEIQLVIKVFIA
# Target sequence (Q00987 whole entry, looked up): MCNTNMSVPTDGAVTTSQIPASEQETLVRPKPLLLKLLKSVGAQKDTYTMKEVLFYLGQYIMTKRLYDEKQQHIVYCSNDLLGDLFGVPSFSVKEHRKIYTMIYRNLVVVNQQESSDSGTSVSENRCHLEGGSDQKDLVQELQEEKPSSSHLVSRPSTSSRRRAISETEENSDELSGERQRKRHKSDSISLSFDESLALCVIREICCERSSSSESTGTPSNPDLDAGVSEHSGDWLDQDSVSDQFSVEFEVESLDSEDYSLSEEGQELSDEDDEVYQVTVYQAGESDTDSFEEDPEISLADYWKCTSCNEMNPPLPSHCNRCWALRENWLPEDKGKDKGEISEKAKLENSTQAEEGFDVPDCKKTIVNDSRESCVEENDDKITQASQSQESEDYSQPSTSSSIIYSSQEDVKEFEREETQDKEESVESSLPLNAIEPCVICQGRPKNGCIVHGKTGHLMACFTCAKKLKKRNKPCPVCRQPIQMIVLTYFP
# Gli-Sufu block: blocks Gli-Sufu signaling in a luciferase reporter. Sufu-KO-LIGHT fibroblasts, Gli luciferase reporter luminescence. inhibition, % at 5 µM. actives 0.74% (n = 340,000). AID 588413;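 active = inhibition above about 55%, limit read from the data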;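 also: 0% = DMSO-treated cells and 100% = wells with medium but no cells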
# 697 NFkB inh: lowers PMA/ionomycin-induced NF-kB signal in 697 B cells; actives 0.33% (n = 330,000); AID 435022; 697 B-cell NF-kB luciferase reporter, 16 h; inhibition, % at 4 µM; in the data active = inhibition above about 35%
# CSC inhib: cancer stem cell inhibition | cancer stem cell-like cells viability, luminescence | AID 2717 | inhibition, % at 7.5 µM | actives 1.1% (n = 300,000); in the data active = inhibition above about 75%; tested in HMLE shEcad cells
# aSyn UTR inh: MLPCN primary screen, SNCA 5' untranslated region; alpha-synuclein 5'UTR reporter, inhibitor activity; inhibition, % (tested at 7.5 µM); actives 0.82% (n = 300,000); in the data active = inhibition above about 60%;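 also: H4 neuroglioblastoma cells stably carrying SNCA 5'UTR luciferase fusion; 0% = DMSO wells and 100% = positive control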
# Jurkat NFkB inh: lowers PMA/ionomycin-induced NF-kB signal in Jurkat cells. AID 435003. PMA/ionomycin-induced NF-kB luciferase reporter, luminescence. actives 0.53% (n = 330,000). inhibition, % at 4 µM; in the data active = inhibition above about 50%
# * hit, by the source's call; · = no result shown; + = active, no number. Most compounds without a hit are left out; they make up all but 4.5% or so of the library.
SMILES,Mdm2-MdmX inh,Gli-Sufu block,697 NFkB inh,CSC inhib,aSyn UTR inh,Jurkat NFkB inh
Cc1cc(C(=O)NNc2ccc(F)cc2F)no1,4.9,-1.6,-0.2,75.1*,-2.1,20.0
CC(C)C(NC(=O)c1ccco1)C(=O)OCC(=O)Nc1ccc(C(N)=O)cc1 (stereo not drawn),15.2,0.2,6.3,-4.3,0.3,-0.1
Cc1ccc(C(=O)Oc2ccccc2N2C(=O)C3CCCCC3C2=O)cc1 (stereo not drawn),8.7,-3.1,1.1,-4.2,-41.7,2.2
COc1ccc(-c2cc(C(F)(F)F)c3c(N)c(C(=O)NCCSC)sc3n2)cc1,0.0,-0.4,-0.5,5.4,8.4,-4.5
Cn1c(=O)[nH]c(=O)c2c1nc(SCC(O)CO)n2Cc1ccccc1Cl (stereo not drawn),-17.8,11.1,-0.8,-14.4,16.9,0.6
CC(C(=O)N1CCc2ccccc21)N1CCc2ccccc2C1 (stereo not drawn),7.5,7.4,4.5,-0.2,7.6,-8.7
COc1cc(SC)ccc1C(=O)Nc1ccc2c(c1)CCC2,-151.2,-87.8,-155.8,24.7,-118.8,-148.9
CCCOc1ccc2nc(NC(=O)OC)[nH]c2c1,·,·,·,·,83.9*,·
CCOc1ccc(-c2c(C(=O)N/N=C(\C)c3ccco3)nnn2-c2nonc2N)cc1,8.4,-8.0,-24.0,-16.4,1.2,-6.4
CC1CCCCC1NC(=O)/C(C#N)=C/c1ccccc1F (stereo not drawn),27.1,1.6,-19.8,80.8*,-0.6,16.4
CCOc1cc(C2NN=C(c3ccc(C)cc3)S2)ccc1O (stereo not drawn),·,-73.5,·,105.2*,·,·
CCOc1ccc(N(CC(=O)NCc2ccccc2C)S(C)(=O)=O)cc1,-10.9,-30.3,-28.0,-11.8,-91.3,-26.8
O=C(COc1ccccc1)Nc1ccc(S(=O)(=O)Nc2ncccn2)cc1,16.9,5.2,3.9,7.8,-8.4,-13.6
Cc1ccc2c(c1)sc1nc(=O)n(-c3ccc(Cl)cc3)c(=O)n12,-29.6,-31.8,-9.8,26.7,-59.1,-34.7
CCCCOc1ccc(C(=O)Nc2ccc3c(c2)OCO3)cc1,-42.1,-4.0,-21.1,92.6*,-92.8,-35.9
c1cnc2ccc3ncccc3c2c1,8.6,-8.1,-6.4,24.3,-33.0,-10.6
OC(COc1cccc2ccccc12)CN1CCN(c2ccc(Cl)cc2)CC1 (stereo not drawn),24.2,0.7,3.4,77.3*,6.5,-0.8
O=C(N/N=C/c1ccc(F)cc1)c1cc(-c2ccc3c(c2)OCO3)n[nH]1,0.9,-11.1,-11.1,24.7,-21.7,-10.1
CCNc1nc(OCCNS(=O)(=O)c2cc(C)ccc2C)nc(N(C)C)n1,-17.5,3.4,1.2,-1.7,5.8,9.6
Fc1ccccc1COc1ccc(-c2nnn(Cc3ccccc3F)n2)cc1,-13.2,-5.0,28.5,80.6*,-1.9,14.9
CCCc1cc(-c2nc(N)ncc2-c2ccc3c(c2)OCCCO3)c(O)cc1OC,40.5,31.9,-10.3,173.1*,61.7*,11.6
CSC(=S)NN=C(C)c1cccc(C)n1,·,91.8*,·,·,·,·
COC(=O)c1sc(NC(=O)c2c(C)noc2C)nc1C,9.4,5.8,7.8,-3.1,-22.0,-1.6
CC(C)C(=O)N[C@H]1CCC2C3CC=C4C[C@@H](O)CC[C@]4(C)C3CC[C@@]21C (stereo partly drawn),1.8,7.2,-4.5,-12.3,·,4.4
CCN1C(=NCC2CC2)N[C@@H](c2cccc(C(F)(F)F)c2)C(C(=O)OC)=C1C,27.9,95.9*,-7.6,4.5,-13.6,6.1
Cc1ccc(-n2nc3c(=O)n(CCCC(=O)NCc4ccc(Cl)cc4)nc(C)c3c2C)cc1,30.3,13.2,-7.5,12.7,62.2*,15.7
CCOC(=O)C1CCCN(C/C=C/c2ccccc2)C1 (stereo not drawn),2.4,10.8,8.1,-13.4,-5.8,-9.6
CCN(CC)CC#CCC(C)(c1ccccc1)c1ccccc1,18.1,14.1,-27.3,24.4,1.6,-10.8
